Measured values published in PubChem BioAssay.
Activity calls are given as the source filed them. No rule for the calls is given here.

target: Pantothenate synthetase (Mycobacterium tuberculosis (strain ATCC 25618 / H37Rv)) (UniProt P9WIL5); assay: Coupled enzyme confirmation of inhibitors against recombinant Mtb PanC (AID 375); conditions: coupled enzyme assay; at 10 µM, active compounds read high;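 also: 0% = full reaction with vehicle and 100% = no enzyme background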
Sequence (P9WIL5 whole entry, looked up): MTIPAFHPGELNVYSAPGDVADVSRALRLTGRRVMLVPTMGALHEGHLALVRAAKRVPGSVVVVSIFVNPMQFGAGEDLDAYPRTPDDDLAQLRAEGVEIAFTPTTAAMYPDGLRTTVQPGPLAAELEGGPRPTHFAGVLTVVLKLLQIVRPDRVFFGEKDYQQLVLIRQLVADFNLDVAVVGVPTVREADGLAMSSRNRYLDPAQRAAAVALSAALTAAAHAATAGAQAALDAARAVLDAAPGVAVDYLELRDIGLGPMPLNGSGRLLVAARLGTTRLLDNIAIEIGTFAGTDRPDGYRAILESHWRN

| Compound | inhibition |
| --- | --- |
| CC1CCN(c2nc3c(c(=O)n(C)c(=O)n3C)n2Cc2ccccc2)CC1 | 0% (inactive) |
| COc1ccccc1-n1c(SCC(=O)NC(C)(C)C)nnc1-c1ccco1 | 0% (inactive) |
| COc1ccc(-c2cc3nc4n(c(=O)c3s2)CCC4)cc1 | 8% (inactive) |
| CC1CCCCN1CCNC(=O)c1ccc2c(=O)n(CCc3ccccc3)c(=O)[nH]c2c1 (stereo not drawn) | 0% (inactive) |
| c1cc2c(cc1Cn1cnnn1)OCO2 | 0% (inactive) |
| CC(C)(C)n1nnnc1CN1CCC(NC(=O)NC2CCCCC2)CC1 | 0% (inactive) |
| COC(=O)c1ccccc1NC(=O)C12CCC(C)(C(=O)O1)C2(C)C (stereo not drawn) | 0% (inactive) |
| Cc1cccn2c(=O)c3cc(C#N)c(=O)n(CCCN4CCOCC4)c3nc12 | 0% (inactive) |
| O=C(CN1CCN(c2ncccn2)CC1)Nc1ccccc1-n1cccc1 | 0% (inactive) |
| COCc1[nH]nc2c1C(c1cc(OC)c(O)c(OC)c1)C(C#N)=C(N)O2 (stereo not drawn) | 0% (inactive) |
| O=C(Nc1ccc(Br)cc1F)c1sccc1-n1cccc1 | 4% (inactive) |
| COc1ccc(S(=O)(=O)N2Cc3ccccc3CC2C(=O)Nc2ccc(O)cc2)cc1OC (stereo not drawn) | 10% (inactive) |
| O=S(=O)(Nc1ccc2c(c1)OCO2)c1ccc(Br)s1 | 0% (inactive) |
| CCCCNS(=O)(=O)c1ccc(OC)c2ncccc12 | 3% (inactive) |
| O=C(NC1CCS(=O)(=O)C1)N1CCCCC1 (stereo not drawn) | 7% (inactive) |
| CC(C)c1ccc(C(O)c2cnc(C(C)C)n2C)cc1 (stereo not drawn) | 1% (inactive) |
| O=C(CCCn1c(=S)[nH]c2ccccc2c1=O)N1CCCCC1 | 0% (inactive) |
| CCOC(=O)CSc1nc2sc(C)c(C)c2c(=O)n1C | 0% (inactive) |
| Cc1cccc(NC(=O)CCN2CCN(C/C=C/c3ccccc3)CC2)c1 | 0% (inactive) |
| O=C1CC(Cc2ccccc2)C(=O)N1CCc1ccc2c(c1)OCO2 (stereo not drawn) | 3% (inactive) |
| CCOC(=O)c1cnn(-c2sc(C(=O)OCC)c(C)c2C(=O)OCC)c1N | 0% (inactive) |
| Clc1cccc(Cl)c1COc1ccncc1 | 0% (inactive) |
| CCN1CCN(c2nc3c(c(=O)n(C)c(=O)n3C)n2CCSc2ncccn2)CC1 | 0% (inactive) |
